Among all 370,000 compounds or so, about 6,800 (1.8%) were called active. Shown is part of a subset that was picked to be rich in actives. Values without a mark were called inactive.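 The calls were made as follows: active = activation above a cutoff set at the mean of all screened compounds plus 3 SD (cut at about 10% in these data); inactive = the rest.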
system: Nuclear hormone receptor DAF-12 (Heterodera glycines), GAL4 fusion; experiment: H. glycines DAF-12 receptor agonists, primary screen, cell-based, luminescence, HEK293, GAL4 fusion, UAS-luciferase (AID 687014); conditions: HEK293 GAL4-hgDAF12 UAS-luciferase reporter, agonist luminescence; at 6.8 µM; hits give high values; normalized to butyrate control;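 also: 0% = DMSO wells and 100% = sodium butyrate wells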

| SMILES | activation |
| --- | --- |
| Cc1ccc(OCCOc2cccc(/C=N/NC(N)=O)c2)cc1 | 5.18% |
| CC1CCCN(c2ccc(C(=O)NCCc3ccccc3)cn2)C1 (configuration not stated) | 18.4% (active) |
| CC(NC(=O)c1ccco1)C(=O)Nc1nc(-c2ccccn2)cs1 (configuration not stated) | 1.66% |
| O=C(NS(=O)(=O)c1cccs1)[C@H]1O[C@@H](n2ccc(=O)[nH]c2=O)[C@H](O)[C@@H]1O | 1.66% |
| CCCc1cc(=O)[nH]c2nnc(SCC(=O)Nc3nnc(SCC)s3)n12 | 1.68% |
| Cc1ccc(OCCCC(=O)Nc2ccc3c(c2)OCCO3)cc1 | -2.83% |
| COc1cccc(C(NC(C)=O)c2nc(-c3cnc4ccccc4c3)cs2)c1 (configuration not stated) | -1% |
| COc1cccc(N(C)C(=O)[C@@H](C)[C@@H](O)c2ccc3ccccc3c2)c1 | -0.12% |
| CC1(C(=O)Nc2cccc(Oc3ccccc3)c2)CCN1Cc1ccccc1Cl (configuration not stated) | -0.38% |
| C=CCN1C(=O)[C@@H](CC(=O)N2CCN(C(=O)c3ccco3)CC2)[C@]2(C(=O)OC)CCCCC=C12 | 0.44% |
| COC(=O)[C@]12C[C@H](CC(=O)N3CCOCC3)C(=O)N(Cc3ccc(Cl)cc3Cl)C1=C[C@H](COCc1ccccc1)O[C@@H]2C | -2.38% |
| NS(=O)(=O)c1ccc2nc(NC(=O)CS(=O)(=O)c3ccc(F)cc3)sc2c1 | 2.11% |
| O=C(NCCc1ccc(F)cc1)c1n[nH]c2ccccc12 | 4.51% |
| C=CCNc1nc(Nc2ccc(Cl)cc2)nc(OC)n1 | 2.81% |
| COc1ccc(/C(N)=N/OC(=O)Oc2ccccc2)cc1 | 1.76% |
| CC(=O)Nc1ccc(NC(=S)NC(=O)c2ccc([N+](=O)[O-])c(C)c2)cc1 | -2.56% |
| CC(=O)c1ccc(S(=O)(=O)NCC2CCN(C(=O)C(=O)c3cccs3)CC2)cc1 | -0.16% |
| CN(C)S(=O)(=O)c1cccc(C(=O)N/N=C\c2ccco2)c1 | 3.58% |
| Cc1ccc(-c2nc3ccccc3[nH]c2=O)cc1 | 10.9% (active) |

| SMILES | activation |
| --- | --- |
| O=C(CSc1nnc(COc2ccccc2)n1Cc1ccco1)c1ccc2ccccc2c1 | -0.51% |
| Cc1csc(SCC(=O)Nc2ccc(C)c(S(=O)(=O)N(C)C)c2)n1 | 0.79% |
| CC(=O)Nc1ccc(-c2nc3ccccc3o2)cc1 | 14.1% (active) |
| CC1=C(C(=O)NC2CC(C)(C)Cc3c2cnn3-c2ccc(C)cc2)OCCO1 (configuration not stated) | -2.28% |
| Cc1noc(C)c1/C=N/Nc1ccc2ccccc2n1 | 12.8% (active) |
| Nc1ncc(-c2cc3ccccc3oc2=O)s1 | 11.9% (active) |
| CC12CCC(C(=O)N3CCN(c4ncccn4)CC3)(c3nc4ccccc4nc31)C2(C)C (configuration not stated) | -2.77% |
| O=C(CCCCCn1c(=O)[nH]c2ccccc2c1=O)NCCc1c[nH]c2ccccc12 | -0.27% |
| COc1ccccc1C(=O)NC1CCCCN(C(C)C)C1=O (configuration not stated) | 2.92% |
| Oc1ccc(/C=C/c2c(F)cccc2F)c2cccnc12 | -6.27% |
| N[C@@H](Cc1ccccc1)C(=O)N1CCOCC1 | 0.96% |
| COc1ccc(-n2c(C)nn(CC3CC3)c2=O)cc1 | -0.88% |
| CNCC(O)CN1CCN(c2ccccc2OC)CC1 (configuration not stated) | -4.94% |
| Cc1ccc(-n2nc3cc(C)c(NC(=O)c4cccnc4)cc3n2)cc1 | 3.33% |
| Cc1cc(C)cc(NC(=O)N2CCC(N(C)CCC(C)C)CC2)c1 | 3.99% |
| S=c1[nH]nc(Nc2ccccc2)s1 | -0.56% |
| Cn1c(SCC(=O)NC2CCCCC2)nnc1-c1cc2ccccc2o1 | 4.2% |
| FC(F)(F)c1cccc(NC(=S)OC2CCC23CCC(c2ccccc2)CC3)c1 (configuration not stated) | 2.72% |
| Cc1ccc(NC(=O)C(=O)NCC2CCN(C(=O)c3cccc([N+](=O)[O-])c3)CC2)cc1 | 1.22% |

| SMILES | activation |
| --- | --- |
| O=c1c(-c2ccccc2)coc2cc(O)ccc12 | 11.4% (active) |
| C(=N\Nc1ccc2ccccc2n1)/c1ccc2c(c1)OCO2 | 11.2% (active) |
| COc1ccc(C(=O)/C=C/c2ccc(-c3ccccc3)cc2)cc1CSCC(=O)O | -3.73% |
| COc1ccc(C2Nc3ccccc3C(=O)N2Cc2cccs2)cc1COc1c(C)cccc1C (configuration not stated) | 1.89% |
| S=c1[nH]nc(/C=C/c2ccccc2)o1 | 4.59% |
| Cc1cc(=O)n2nc(N3CCCC(C(=O)N4CCN(C)CC4)C3)sc2n1 (configuration not stated) | -0.62% |
| O=C(NCCc1ccco1)c1ccc(OCc2cn3ccccc3n2)cc1 | 5.95% |
| Cn1c(NCc2cccnc2)nc2cc(-c3ccc(F)cc3)sc2c1=O | 8.39% |
| C=CCN=C1NC(c2cccc(C(F)(F)F)c2)C(C(=O)OC)=C(C)N1C (configuration not stated) | 1.38% |
| Cc1ccnc(N2C(=O)c3ccc([N+](=O)[O-])cc3C2=O)c1 | 0.65% |
| Fc1cc(F)c2nc(N3CCOCC3)sc2c1 | 11.6% (active) |
| Cc1ccc(NC(=O)c2ccco2)cc1 | 13.3% (active) |
| COC(=O)c1ccccc1SC1CC(=O)N(c2cccc(C)c2)C1=O (configuration not stated) | -0.2% |
| CC(=O)Nc1cccc(-c2csc(Nc3cccc(C)n3)n2)c1 | 16.6% (active) |
| O=C1CC[C@@H](COc2ccc3[nH]cc(-c4ccccc4)c3c2-c2ccccc2)N1 | -0.08% |
| Cc1cccc(OCC(=O)NC2CC(C)(C)NC(C)(C)C2)c1 | 0.72% |
| COc1ccc2c(c1)O/C(=C\c1ccccc1O)C2=O | 13% (active) |
| COc1ccc(C(=O)NCCSc2ccccc2C)cc1 | 12.8% (active) |
| O=C(Nc1ccc(S(=O)(=O)N2CCc3ccccc3C2)cc1)c1ccccc1 | -0.73% |

— PubChem BioAssay AID687014 (The Scripps Research Institute Molecular Screening Center, 2013)
